Shown are actives, neighbours in structure and some others; about 7.9% of the full set was active somewhere.
LASV entry inh: qHTS for Inhibitors of binding or entry into cells for Lassa Virus; Lassa virus pseudotype entry inhibition, cell reporter; Potency, µM (highest dose often 37.9 µM), without a hit: at the highest dose activity change, negative = inhibition, most hits filed as inhibitors; actives 1.2% (n = 300,000); calls by dose curve; tested in HEK293 cells; also: potency is read from the fitted curve at half-maximal effect; nearly all actives have a fitted effect of over 50% in size
MARV entry inh: qHTS for inhibitors of binding or entry into cells for Marburg Virus; Marburg virus pseudotyped entry inhibition, cell reporter; Potency, µM (titrated, usually from 37.8 µM), without a hit: top-dose activity change, negative = inhibition, actives largely listed as inhibitors; actives 1.8% (n = 300,000); AID 540276, 2011; calls by dose curve; tested in HEK293 cells; also: potency is read from the fitted curve at half-maximal effect
HCMV inh: qHTS Assay for inhibitors of the human cytomegalovirus (HCMV). HFF cells, HCMV-luciferase reporter, 72 h; active compounds read low. activity change, negative = inhibition, % at 57.5 µM. actives 4.5% (n = 410,000). AID 1259415, 2018; in the data active = activity change below about -60%; inconclusive = no clear call, values can overlap the other calls; inactive = above about -39%
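Steps: HFFs plated, 16 h 37C; compounds added; HCMV-luciferase added to MOI 1 PFU/cell; 72 h 37C; OneGlo reagent, 5 min room temperature; luminescence read, normalized to controls.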
FMDV antiviral: High Throughput Screening for Foot and Mouth Disease Virus Antivirals; FMDV antiviral cell-based qHTS; actives 1.2% (n = 410,000); AID 1159524, 2015; Potency, µM (doses to about 57.9 µM), for inactives: at the top dose activity change, negative = inhibition, most hits filed as inhibitors; calls by dose curve; tested in HEK293T cells; also: read-out not given here; potency is read from the fitted curve at half-maximal effect; nearly all actives have a fitted effect of over 45% in size
HCV inh: qHTS Assay for Inhibitors of Hepatitis C Virus (HCV). Huh7.5.1 HCVcc-Cre infection, luciferase reporter, 44 h. Potency, µM (titrated, usually from 41.8 µM), for inactives: at the highest dose activity change, negative = inhibition, hits mostly inhibitors. actives 3.4% (n = 340,000). AID 651820, 2012; active = well fitted inhibition curve with a large enough effect; inconclusive = small, poorly fitted or top-dose-only effect, or another doubt; inactive = no such curve, though single readings can be large or run the other way; also: potency is read from the fitted curve at half-maximal effect
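After 44 h co-culture of compound, cells and HCVcc-Cre (~0.5 moi), substrate is added for 15 min at room temperature and luciferase measured over 15 sec. Cells were seeded at 1,000/well and pre-cultured 4 h.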
Starred values were filed as active, the others as inactive; u = inconclusive; x = not tested or not shown; + = active, no number; [ ] = dose if it differs, or a comment. % is scaled to controls: 0 for no effect and ±100 for the full control effect.

SMILES | LASV entry inh | MARV entry inh | HCMV inh | FMDV antiviral | HCV inh
COc1ccc(C(=O)N/N=C/c2ccc(N(C)c3ccccc3)cc2)cc1 | x | x | -36.5 | 31.6µM* | 7.08µM*
O=[N+]([O-])c1cc(-c2cnc3ccccc3n2)ccc1Oc1ccc(Cl)cc1 | x | x | 43.8 | 25.3% | u
O=C(/C=C/c1ccc(S(=O)(=O)N2CCOCC2)cc1)N1CCN(c2ccccc2)CC1 | x | x | u | 31.6µM* | 2µM*
CCc1nnc(NC(=O)CCC(=O)N2CCN(Cc3ccc(Cl)cc3)CC2)s1 | -29.3% | -23.7% | -15.1 | u | u
CCOC(=O)/C(=C\c1cccnc1)C(=O)c1cc(C(C)=O)c(Nc2ccccc2)s1 | u | u | x | 3.98µM* | u
CCc1noc(C)c1C(=O)Nc1nc2c(C)cc(C)cc2s1 | 8.6% | u | -4.4 | -2.2% | 11.2µM*
Cc1ccc(C)c(N2CCN(S(=O)(=O)c3ccc4c(c3)CCCN4C(=O)C3CCC3)CC2)c1 | -28.1%[46.1 µM] | x | -8.7 | u | x
O=C(Nc1ccc(Cl)c(Cl)c1)N1N=CCC1c1ccccc1 (stereo not drawn) | u | u | -65.7* | -28.6% | 10µM*
CCOC(=O)c1cc(C)sc1NC(=O)CSc1nccn1C | -12.2% | 28.4% | u | 0.0% | 12.6µM*
COc1ccccc1CN1CCc2c([nH]c3ccccc23)C1 | x | x | 44.9 | -11.9% | -17.1%
COc1ccc2[nH]c3c(N4CCc5ccccc5C4)ncnc3c2c1 | u | 0.708µM* | -87.6* | 25.1µM* | u
CCOC(=O)c1scc(-c2ccc(C)cc2)c1S(=O)(=O)Nc1ccc(OC)c(Cl)c1 | -4.9%[46.1 µM] | x | 6.6 | 23.2% | x
COc1ccc(-c2cc(C(F)(F)F)n3nc(C(=O)N4CCCCC4)cc3n2)cc1OC | u | u | -35.7 | -22.6% | u
CCc1nc2c(c(=O)c3ccccc3n2C)c(=O)n1C1CCCCCC1 | u | 2.0% | -63.1* | -8.1% | u
CC1=C(c2ccc(C)cc2)S(=O)(=O)NC1=NCc1cccc(F)c1 | -18.2%[46.1 µM] | -28.6%[46.1 µM] | u | 63.0% | x
CCn1cc(C(=O)NCCc2ccccc2)c(=O)c2cc(S(=O)(=O)N(C)C3CCCCC3)ccc21 | 22.6%[46.1 µM] | -14.5%[46.1 µM] | 2.5 | 34.1% | x
CCc1cc2c(cc3c(=O)n(CCCC(=O)NCc4cccc(Cl)c4)ncn32)s1 | x | -8.6%[46.1 µM] | -31.0 | -25.7% | x
CCN(c1cccc(C(F)(F)F)c1)S(=O)(=O)c1ccc2c(c1)CCN2C(C)=O | 17.8µM* | u | -33.6 | u | u
CCc1cc2c(SCC(=O)N3CC(=O)Nc4ccccc43)ncnc2s1 | -5.0% | 14.8% | -60.1* | -24.4% | -24.6%
CCN1CCN(c2ccc(S(=O)(=O)N3CCCCC3)cc2NC(=O)c2ccc([N+](=O)[O-])s2)CC1 | u | u | -25.8 | -27.9% | 35.5µM*
C#CCSc1nnnn1-c1cccc(Cl)c1 | u | 3.16µM* | -4.9 | -14.1% | 25.1µM*
CCC(Sc1nncn2c1cc1occc12)C(=O)Nc1ccc(C)c(Cl)c1 (stereo not drawn) | -2.9%[46.1 µM] | x | u | 0.0% | x
COCC(=O)Nc1cc(C(=O)N2CCSCC2)cc2nc(-c3ccccc3)n(C)c12 | x | x | x | -25.7% | x
COc1cccc(NC(=O)Nc2cccn(Cc3ccccc3)c2=O)c1 | -14.6% | u | -27.0 | -4.1% | u
O=C(CSc1nc(=O)n(Cc2ccncc2)c2c1CCC2)Nc1ccccc1 | 1.2%[46.1 µM] | x | 8.2 | -12.6% | x
SMILES | LASV entry inh | MARV entry inh | HCMV inh | FMDV antiviral | HCV inh
CCCCNC(=O)C(c1ccc(OCC(=O)OC)c(C(=O)OC)c1)N(CCOC)C(=O)CCCCCN1C(=O)NC(c2ccc(-c3ccccc3)cc2)C(C(=O)OCc2ccccc2)=C1C (stereo not drawn) | x | x | -94.9* | x | x
CCOC(=O)c1c(-c2ccc(OC)cc2)csc1NC(=O)CCN1CCOCC1 | u | 0.2%[46.1 µM] | -26.3 | -26.4% | u
Cc1ccc[n+](CC(=O)/C=C2\N(C)c3ccccc3C2(C)C)c1 | 2.1% | u | -97.5* | u | -4.3%
CCOC(=O)N1CCN(C(=O)c2ccc(OC)cc2)CC1 | 1.4% | -1.5% | -31.1 | -16.5% | 16.1%
O=C(CCC(=O)N1CCSc2ccccc21)Nc1ccc(Cl)cc1 | -15.1%[46.1 µM] | x | -26.4 | -27.6% | x
CCN(CC)S(=O)(=O)c1ccc2c(c1)c(=O)c(C(=O)NCc1ccccc1OC)cn2C | u | 14.2%[46.1 µM] | u | 0.0% | x
CN(C)S(=O)(=O)c1cc(NC(=O)CN2CCN(c3ccccc3)CC2)ccc1Cl | 3.55µM* | u | -24.2 | -28.3% | 2.6%
COc1cc(CC(=O)Nc2nc(-c3ccccc3)c(C(C)=O)s2)cc(OC)c1OC | u | -13.4% | -21.3 | -25.6% | 12.6µM*
COc1ccccc1/C=C/C=N/NC(=O)c1cc(-c2ccc(C)o2)[nH]n1 | u | u | u | -6.3% | 10µM*
COc1cc2nc(N3CCNCC3)nc(N)c2cc1OC | 4.0% | u | u | 9.3% | 22.4µM*
CCC(C)c1ccc(OCc2ccc(C(=O)O)o2)cc1 (stereo not drawn) | u | u | 127.3 | 11.2µM* | 19.7%
CC(C)CC(=O)NC(=S)Nc1ccccc1N1CCCC1 | x | x | -7.0 | -17.1% | -13.3%
Cc1cn([C@@H](CCCCNC(=O)OC(C)(C)C)C(=O)NCCCCCCCCCCC(=O)N2CCN(C(=O)OC(C)(C)C)CC2)nn1 | x | x | x | 11.2µM* | u
O=C(CCc1ccccc1)NCCc1csc(-c2cccc(F)c2)n1 | 5.0%[46.1 µM] | x | -5.4 | -12.9% | x
O=S(=O)(c1ccccc1)N1CCC(c2noc3ccccc23)CC1 | x | x | -12.5 | x | x
O=C(Nc1ccc(F)c(Cl)c1)C1Cc2ccccc2CN1S(=O)(=O)c1ccc(F)cc1 (stereo not drawn) | 0.4%[46.1 µM] | -8.0%[46.1 µM] | -25.6 | 2.7% | x
Cc1c(N/N=C(\C#N)C(=O)c2ccc(Cl)cc2)c(=O)n(-c2ccccc2)n1C | u | 4.11µM* | -100.1* | -2.1% | u
OC(CN1CCN(Cc2ccccc2)CC1)Cn1c2ccccc2c2ccccc21 (stereo not drawn) | -25.2% | u | -27.7 | -19.0% | 11.2µM*
C[C@H](CO)N1C[C@H](C)[C@@H](CN(C)C)Oc2c(NC(=O)C3CC3)cccc2C1=O | x | x | -21.5 | 27.9% | 3.16µM*
COc1cccc(-c2cc(C(F)(F)F)n3nc(C(=O)N4CCCCC4c4cccnc4)cc3n2)c1 (stereo not drawn) | x | u | -68.2* | u | 5.62µM*
CN1CCN(c2ncc3ncc(=O)n(C[C@H]4CCCO4)c3n2)CC1 | x | x | x | -3.5% | x
C[C@H](CO)N1C[C@H](C)[C@@H](CN(C)C(=O)NC2CCCCC2)Oc2c(NC(=O)C3CC3)cccc2C1=O | x | x | -100.5* | 50.1% | 40.0%
COc1cccc(Cn2cccc(NC(=O)NCc3ccccc3)c2=O)c1 | u | -4.4%[46.1 µM] | 16.1 | -14.5% | u
COc1ccccc1CNc1nc(-c2ccco2)nn1C(=O)c1cc(OC)c(OC)c(OC)c1 | 16.4%[46.1 µM] | 21.1%[46.1 µM] | 15.0 | 10.5% | x
CCCCCCc1cc2cc(S(=O)(=O)c3ccc(F)c(Cl)c3)c(=O)oc2cc1O | u | u | -102.2* | 0.0% | u
COc1ccc(C)cc1NC(=O)c1sc2nc(-c3ccc(F)cc3)cn2c1C | u | x | -14.8 | -7.6% | x
